Screening data: PubChem, several laboratories
Sampled rows, rich in hits. Any-hit rate of the full collection: about 1.5%.
TLR4-MyD88 BLA = inhibitors of human TLR4-MyD88 binding. hit rate 0.18% among 200,000. HeLa CL3-4 TLR4/MyD88 BLA complementation, FRET ratio. inhibition, % at 8.4 µM. O00206+Q99836; in the data active means inhibition above about 25%
Beta2AR agonist = agonists of human beta-2 adrenergic receptor inducing internalization | response, % (concentration not given with the values) | AID 504454 | P07550 | hit rate 0.43% among 340,000 | Am2.2-beta2AR cells, FAP receptor internalization, flow cytometry;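 active means response above a set limit, near 3 SD of response in nonfluorescent compounds, cut at about 42% in these data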
TLR9-MyD88 block = TLR9-MyD88 interaction inhibition. CHO BLA complementation TLR9-MyD88, CCF4 FRET ratio. inhibition, % at 4.98 µM. hit rate 0.21% among 340,000;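 active means inhibition above the mean over all tested compounds plus 3 SD, cut at about 21% in these data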
NOD2 RIPK2 PPI = inhibitors of human NOD2-RIPK2 interaction | hit rate 0.38% among 360,000 | O43353 | inhibition, % at 4.98 µM | CHO BLA complementation NOD2-RIPK2, CCF4 ratio; in the data active means inhibition above about 21%
ABHD5-PLIN5 inh = inhibitors of human ABHD5-perilipin-5 interaction | Split G. princeps luciferase complementation, luminescence, 4 h | hit rate 0.78% among 360,000 | Q00G26+Q8WTS1 | inhibition, % at 4 µM | AID 602281;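 active means inhibition above the mean inhibition across every tested compound plus 3 SD, cut at about 22% in these data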
Target sequence (Q00G26 whole entry, looked up): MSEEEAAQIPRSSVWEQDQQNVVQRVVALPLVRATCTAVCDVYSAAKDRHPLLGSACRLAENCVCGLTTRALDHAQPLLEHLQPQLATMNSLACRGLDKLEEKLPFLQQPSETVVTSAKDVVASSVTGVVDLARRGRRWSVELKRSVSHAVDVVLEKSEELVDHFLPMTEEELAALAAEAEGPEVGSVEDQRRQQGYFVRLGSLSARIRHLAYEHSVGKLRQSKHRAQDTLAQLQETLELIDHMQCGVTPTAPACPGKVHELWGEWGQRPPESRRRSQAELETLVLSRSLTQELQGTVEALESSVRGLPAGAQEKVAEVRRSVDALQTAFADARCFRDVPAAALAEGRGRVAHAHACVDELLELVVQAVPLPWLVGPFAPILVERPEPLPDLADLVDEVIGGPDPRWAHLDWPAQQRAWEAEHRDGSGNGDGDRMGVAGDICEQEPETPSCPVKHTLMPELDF
Target sequence (Q8WTS1 whole entry, looked up): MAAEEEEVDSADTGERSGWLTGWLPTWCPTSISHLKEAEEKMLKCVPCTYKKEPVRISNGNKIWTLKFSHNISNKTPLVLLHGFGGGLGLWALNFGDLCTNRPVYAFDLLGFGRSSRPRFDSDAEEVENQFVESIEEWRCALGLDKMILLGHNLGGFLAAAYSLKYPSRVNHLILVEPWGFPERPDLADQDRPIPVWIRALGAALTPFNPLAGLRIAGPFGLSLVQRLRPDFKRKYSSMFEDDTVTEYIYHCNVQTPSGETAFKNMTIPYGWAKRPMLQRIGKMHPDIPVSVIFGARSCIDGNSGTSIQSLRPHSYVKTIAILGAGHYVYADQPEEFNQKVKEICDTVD
NTR1 ag = agonists of human neurotensin receptor NTR1 | P30989 | NTR1-U2OS beta-arrestin-GFP spot imaging, agonist mode | activation, % at 20 µM | hit rate 0.17% among 330,000 | AID 493036;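 active means activation at or above 40% of the spot to cytoplasm intensity ratio, with at least 20 cells analyzed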
Beta2AR ag CP1 = activates human beta-2 adrenergic receptor; shares compounds with Beta2AR agonist; Am2.2-beta2AR cells, FAP surface receptor, flow cytometry; stronger effect = lower value; percent response (surface receptor), % at 10 µM; hit rate 25% among 1,100;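 active means surface receptor percent response at or below 58%, roughly 3 SD from nonfluorescent compounds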
B2AR FAP counter = fluorescence artifact in beta-2AR agonist FAP counterscreen. shares compounds with Beta2AR agonist. Am2.2 cells, FAP fluorogen flow cytometry; stronger effect = lower value. calls only at 10 µM. 1,100 tested, under 10 active;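 active means percent response below a set limit in fluorescence channel 1 and below 50% in channel 8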
Numbers stand for hits.

Screening CC(C)Cc1ccc(-c2cc3nc(NCC4CC4)ccn3n2)cc1 returned NOD2 RIPK2 PPI inactive and ABHD5-PLIN5 inh inactive.
`COc1ccc(C2C(C(=O)c3ccco3)=C(O)C(=O)N2CC2CCCO2)c(OC)c1` (centres undefined) gave Beta2AR agonist inactive, TLR9-MyD88 block inactive, NOD2 RIPK2 PPI inactive, ABHD5-PLIN5 inh inactive and NTR1 ag inactive.
For CCCCN(C)CCNC(=O)c1cc(-c2cccnc2)nc2ccc(S(=O)(=O)N3CCC(C)CC3)cc12 the results were Beta2AR agonist 46.4, TLR9-MyD88 block inactive, NOD2 RIPK2 PPI inactive, ABHD5-PLIN5 inh inactive, NTR1 ag inactive, Beta2AR ag CP1 inactive and B2AR FAP counter inactive.
For CC1(Cc2cccc(C#N)c2)C(=O)Nc2c(Cl)cccc21 (centres undefined) the results were NOD2 RIPK2 PPI inactive and ABHD5-PLIN5 inh inactive.
Screening CC(=O)Nc1ccc(S(=O)(=O)NC(C)C(=O)OCC(=O)Nc2ccc(F)cc2Cl)cc1 (centres undefined) returned TLR9-MyD88 block inactive, NOD2 RIPK2 PPI inactive and ABHD5-PLIN5 inh inactive.
`Cc1ccc(C)c(S(=O)(=O)N2CCN(C(=O)C3CCN(C(=O)c4ccc(F)cc4)CC3)CC2)c1` gave Beta2AR agonist 60, TLR9-MyD88 block inactive, NOD2 RIPK2 PPI inactive, ABHD5-PLIN5 inh inactive, NTR1 ag inactive, Beta2AR ag CP1 inactive and B2AR FAP counter inactive.
For CCOC(=O)CSc1nc2ccc(NC(=O)CSc3nnnn3Cc3ccccc3)cc2s1 the results were TLR4-MyD88 BLA inactive, Beta2AR agonist 54, TLR9-MyD88 block inactive, NOD2 RIPK2 PPI inactive, ABHD5-PLIN5 inh inactive, NTR1 ag inactive, Beta2AR ag CP1 inactive and B2AR FAP counter inactive.
Screening COc1ccccc1C(=O)Nc1ccc2c(c1)nc(CN1CCN(C(C)=O)CC1)n2C returned TLR4-MyD88 BLA inactive, Beta2AR agonist 53, TLR9-MyD88 block inactive, NOD2 RIPK2 PPI inactive, ABHD5-PLIN5 inh inactive, NTR1 ag inactive, Beta2AR ag CP1 inactive and B2AR FAP counter inactive.
Screening OC(CNCc1cccc(Cl)c1)c1ccccc1 (centres undefined) returned TLR4-MyD88 BLA inactive, Beta2AR agonist inactive, TLR9-MyD88 block inactive, NOD2 RIPK2 PPI inactive, ABHD5-PLIN5 inh inactive, NTR1 ag inactive, Beta2AR ag CP1 inactive and B2AR FAP counter inactive.
`COc1ccc(CN2CCC(Oc3ccc(C(=O)N4CCCCC4)cc3)CC2)cc1C` gave Beta2AR agonist inactive, TLR9-MyD88 block inactive, NOD2 RIPK2 PPI inactive, ABHD5-PLIN5 inh inactive, NTR1 ag inactive, Beta2AR ag CP1 inactive and B2AR FAP counter inactive.
Screening COCCCNC(=O)C[C@@H]1C[C@@]2(C(=O)OC)CC(C)(C)CC=C2N(Cc2ccccc2)C1=O returned NOD2 RIPK2 PPI inactive and ABHD5-PLIN5 inh inactive.
Screening Cc1ccc(-n2nnc3c(SCC(=O)NCC4CCCO4)ncnc32)cc1 (centres undefined) returned TLR4-MyD88 BLA inactive, Beta2AR agonist 51, TLR9-MyD88 block inactive, NOD2 RIPK2 PPI inactive, ABHD5-PLIN5 inh inactive, NTR1 ag inactive, Beta2AR ag CP1 inactive and B2AR FAP counter inactive.
`O=C(Oc1c(CN2CCOCC2)cc(Cl)c2cccnc12)c1ccccc1F` gave TLR4-MyD88 BLA inactive, Beta2AR agonist inactive, TLR9-MyD88 block inactive, NOD2 RIPK2 PPI inactive, ABHD5-PLIN5 inh inactive, NTR1 ag inactive, Beta2AR ag CP1 inactive and B2AR FAP counter inactive.
`CCN(CC)c1ccc2cc(C(C)=O)c(=O)oc2c1` gave TLR4-MyD88 BLA inactive, Beta2AR agonist inactive, TLR9-MyD88 block inactive, NOD2 RIPK2 PPI inactive, ABHD5-PLIN5 inh inactive and NTR1 ag inactive.
For COc1ccc(Cl)cc1-c1cc(C(=O)N[C@H](C)c2ccccc2)[nH]n1 the results were NOD2 RIPK2 PPI inactive and ABHD5-PLIN5 inh inactive.
`CO[C@H]1CN(C)C(=O)c2cc(NC(=O)C3CCCC3)ccc2OC[C@@H](C)NC[C@H]1C` gave NOD2 RIPK2 PPI inactive and ABHD5-PLIN5 inh inactive.
`CCOc1ccccc1C=NNC(=O)CCCCC(=O)NN=Cc1ccccc1OCC` gave Beta2AR agonist inactive, TLR9-MyD88 block inactive, NOD2 RIPK2 PPI inactive and ABHD5-PLIN5 inh inactive.
For Cc1cc(S(=O)(=O)N2CCCC2)ccc1OCC(=O)Nc1ccccc1 the results were Beta2AR agonist inactive, TLR9-MyD88 block inactive, NOD2 RIPK2 PPI inactive, ABHD5-PLIN5 inh inactive, NTR1 ag inactive, Beta2AR ag CP1 inactive and B2AR FAP counter inactive.
Screening CCc1ccc(OCC(=O)Nc2ccc(-c3nc4ccccc4o3)c(O)c2)cc1 returned TLR4-MyD88 BLA inactive, Beta2AR agonist 93, TLR9-MyD88 block inactive, NOD2 RIPK2 PPI inactive, ABHD5-PLIN5 inh inactive, NTR1 ag inactive, Beta2AR ag CP1 1.1 and B2AR FAP counter inactive.
COc1ccc(/C=C2/CCc3ccccc3C2=O)cc1OC was read as TLR4-MyD88 BLA inactive, Beta2AR agonist inactive, TLR9-MyD88 block inactive, NOD2 RIPK2 PPI inactive, ABHD5-PLIN5 inh inactive and NTR1 ag inactive.
For O=c1c2cc(N3CCOCC3)ccc2[nH]c(=S)n1Cc1ccc(Cl)cc1 the results were TLR4-MyD88 BLA inactive, Beta2AR agonist inactive, TLR9-MyD88 block inactive, NOD2 RIPK2 PPI inactive, ABHD5-PLIN5 inh inactive and NTR1 ag inactive.
Screening CN(c1ccccc1)S(=O)(=O)c1cccc(C(=O)NC2CCCC2)c1 returned Beta2AR agonist inactive, TLR9-MyD88 block inactive, NOD2 RIPK2 PPI inactive, ABHD5-PLIN5 inh inactive and NTR1 ag inactive.
Screening Cc1ccc2nc3c(cc(C(=O)NCc4ccccc4)c(=N)n3CCCn3ccnc3)c(=O)n2c1 returned Beta2AR agonist inactive, TLR9-MyD88 block inactive, NOD2 RIPK2 PPI inactive and ABHD5-PLIN5 inh inactive.
For CC1C(O)=C(c2ccccc2)P(=O)(Cc2ccccc2)C1C (centres undefined) the results were NOD2 RIPK2 PPI inactive and ABHD5-PLIN5 inh inactive.
`Cc1ccc(Cl)cc1N1CCN(C(=O)Cc2c(C(=O)O)[nH]c3ccc(Cl)cc23)CC1` gave TLR4-MyD88 BLA inactive, Beta2AR agonist 75, TLR9-MyD88 block inactive, NOD2 RIPK2 PPI inactive, ABHD5-PLIN5 inh inactive, NTR1 ag inactive, Beta2AR ag CP1 inactive and B2AR FAP counter inactive.
O=C(/C=C/[C@H]1O[C@@H](n2ccc(=O)[nH]c2=O)[C@H](O)[C@@H]1O)NCCc1c[nH]c2ccccc12 was read as NOD2 RIPK2 PPI inactive and ABHD5-PLIN5 inh inactive.
Screening CCOC(=O)CSc1nnc(CNc2ccc(Cl)cc2)n1-c1ccccc1 returned TLR4-MyD88 BLA inactive, Beta2AR agonist 108, TLR9-MyD88 block inactive, NOD2 RIPK2 PPI inactive, ABHD5-PLIN5 inh inactive, NTR1 ag inactive, Beta2AR ag CP1 inactive and B2AR FAP counter inactive.
